Experimental data from PubChem BioAssay AID652058 (Broad Institute, 2013).
Among all 1,200 compounds or so, about 870 (72%) were called active. Another 3% or so got no clear call; they are omitted. The set was probably picked from earlier hits. These entries were drawn from the full list. Entries with a potency or affinity are not part of this list. Unmarked numbers belong to inactive results.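 Rule for the calls: active = every test run fits a falling curve whose half-maximal concentration is at most twice the top valid dose; inconclusive = runs disagree, or flat 30 to 70% inhibition, or poor fit; inactive = every run inactive: flat, rising or weaker potency.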

Experiment: ZM109 Env clade C HIV-1 fusion inhibitors, dose response, HeLa effector, CEM target cells, luciferase, cherry-pick (AID 652058);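 note: 0% = neutral control wells and -100% = maraviroc 300 nM wells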
Settings: HeLa Env/CEM cell fusion, 16-24 h; series mostly up to 35 µM; activity change, negative = inhibition: at the top concentration

| SMILES | activity change, negative = inhibition |
| --- | --- |
| COCCCNC(=O)c1sc2ncnc(N3CCc4ccccc4C3)c2c1C | 67.1% |
| CC(C)(C)OC(=O)N1CCc2onc(-c3ccc(Br)cc3)c2C1=O | 40.4% |
| COc1ccc(Nc2ncc(C(=O)N3CCN(c4ccc(F)cc4)CC3)c3ccccc23)cc1 | -34.6% |
| c1coc(CNc2c3c(nc4ccccc24)CCC3)c1 | -23.4% |
| Cc1ccc(NS(=O)(=O)c2cc(C(=O)N(C)C3CCN(C)CC3)ccc2Cl)cc1Cl | 13.3% |
| Cc1cc(Cl)c(S(=O)(=O)N2CCCC2)cc1OCC(=O)NC1CCCCC1 | -16.4% |
| C=CCOc1c(Br)cc(CNc2ccc(NC(=O)C(C)C)c(OC)c2)cc1OC | 378% [at 16 µM] |
| Cc1noc(C)c1NC(=O)N(C)C[C@H]1OCCCC[C@H](C)Oc2ccc(NC(=O)c3ccccc3)cc2C(=O)N([C@H](C)CO)C[C@@H]1C | 213% |
| O=C(c1ccc(Cl)cc1)N1CCCCC(Sc2nnc(-c3ccc4c(c3)OCO4)o2)C1=O (configuration not stated) | -15.8% |
| COc1cccc(S(=O)(=O)N[C@H]2CC[C@H](CC(=O)NCc3ccncc3)O[C@@H]2CO)c1 | -19% |
| O=C(C[C@H]1C[C@H]2c3cc(NC(=O)Cc4ccncc4)ccc3O[C@H]2[C@@H](CO)O1)NCc1ccncc1 | 9.47% |
| Cn1c(-c2ccc(Cl)cc2)ccc(C#N)c1=O | 154% |
| Cc1onc(-c2ccccc2)c1C(=O)OCCOc1cccc(Cl)c1 | 230% |
| Cn1cccc1C(=O)OCC(=O)NCCc1ccc(S(N)(=O)=O)cc1 | -0.379% |
| Cn1c(=O)c2c(nc(NCCc3ccccc3)n2Cc2ccccc2)n(C)c1=O | -5.69% |
| COc1ccc(S(=O)(=O)N2CCCCC2)cc1NC(=O)CCCOc1ccc(C)cc1 | 28.8% |
| CCOC(=O)CN1CCCc2nc(C)c(C)cc21 | -37.3% |
| COCc1[nH]nc2c1C(c1ccc(F)cc1)N(Cc1ccccc1)C2=O (configuration not stated) | 25.9% |
| CC(=O)Nc1ccc(C(=O)OCC(=O)NC(=O)NCc2ccccc2)cc1 | 16.9% |
| CCN(CC)S(=O)(=O)c1ccc(NC(=O)Nc2cccc(C(F)(F)F)c2)cc1 | 254% [at 16 µM] |
| CCN(CC)S(=O)(=O)c1cccc(NC(=O)c2ccc(-n3nc(C)cc3C)cc2)c1 | -37.1% |
| CC(C)(C)c1ccc(-n2ncc3c2CCCC3NC(=O)CN2CCCC2=O)cc1 (configuration not stated) | -25.1% |
| C[C@H](CO)N1C[C@H](C)[C@H](CN(C)S(=O)(=O)c2ccccc2)Oc2cc(Br)ccc2S1(=O)=O | 95.4% |
| CC(C)(C)c1ccc(OCCC(=O)Nc2cccc(S(=O)(=O)N3CCOCC3)c2)cc1 | 5.13% |
| CCc1nc(N2CCCCC2)c2oc3ccccc3c2n1 | 26.5% |
| CCc1nc(N2CCCCC2C)c2oc3ccccc3c2n1 (configuration not stated) | 140% |

| SMILES | activity change, negative = inhibition |
| --- | --- |
| NC(=S)c1ccc(OCCCc2ccccc2)cc1 | 111% [at 8 µM] |
| O=C1c2cccc(OCc3ccc(F)cc3)c2CCN1Cc1ccccc1 | 93.8% |
| Nc1nc2c(ncn2[C@@H]2O[C@H](C(=O)NCC(c3ccccc3)c3ccccc3)[C@@H](O)[C@H]2O)c(=O)[nH]1 | 38.2% |
| Nc1ncn([C@H]2C[C@H](O)[C@@H](CO)O2)c(=O)n1 | 20.5% |
| O=S(=O)(NC1CC1)c1ccc(S(=O)(=O)N2CCCc3ccccc32)cc1 | -38.3% |
| O=C(Cn1ncc2c(=O)oc3ccccc3c21)N1CCC(N2CCCCC2)CC1 | 15.6% |
| O=C(CCNC(=O)c1ccc(Br)cc1)NNC(=O)COc1ccccc1F | -20.2% |
| O=C(NCCc1ccccc1)c1ccc2c(c1)OCCO2 | -95.2% |
| CC(=O)c1c(C)[nH]c(C(=O)OCCCCN2C(=O)c3ccccc3C2=O)c1C | 7.87% |
| CC(C)C#Cc1ccc2c(c1)O[C@@H](CN(C)C(=O)C1CCCCC1)[C@H](C)CN([C@H](C)CO)S2(=O)=O | 103% [at 16 µM] |
| COc1ccc(-c2ccc3c(c2)[C@@H]2[C@@H](CCN2C(=O)NC2CCCC2)[C@H](CO)N3C)cc1 | -28.1% [at 30 µM] |
| N#CCSc1nnc(-c2sc3ccccc3c2Cl)o1 | -1.12% |
| C[C@@H]1CN([C@H](C)CO)S(=O)(=O)c2ccc(-c3ccccc3)cc2O[C@@H]1CN(C)Cc1ccccc1 | -1.1% |
| CCOc1ccc(NC2c3ccccc3C(=O)N2Cc2ccco2)cc1 (configuration not stated) | 64.9% |
| Cc1ccc(S(=O)(=O)N(C)C[C@H]2Oc3ccc(NC(=O)Nc4cccc5ccccc45)cc3C(=O)N([C@H](C)CO)C[C@@H]2C)cc1 | 20.3% |
| C[C@@H]1CN([C@H](C)CO)C(=O)c2cc(NC(=O)Nc3ccccc3)ccc2O[C@@H]1CN(C)S(=O)(=O)c1ccccc1 | -7.14% |
| COc1ccccc1C#Cc1ccc([C@H]2[C@H](C#N)N(C(=O)C3CCCC3)[C@H]2CO)cc1 | 21.4% |
| CCCCS(=O)(=O)N1CCN(C(=O)C(=O)c2cccc(C(F)(F)F)c2)CC1 | -13.8% |
| COc1ccc(C)cc1NC(=O)CCNS(=O)(=O)c1ccc2c(c1)CC(C)N2C(C)=O (configuration not stated) | 12.6% |
| COc1ccc(NC(=O)C(=O)NCC2CCCN2S(=O)(=O)c2cccs2)cc1 (configuration not stated) | 318% |
| O=C(Nc1ccc(C(=O)OC2CCCCC2)cc1)c1ccncc1 | -13.2% |
| Cc1cccc(/C=N\Nc2cn[nH]c(=O)c2Cl)c1 | 105% [at 16 µM] |
| COc1ccc(NC(=O)CN2CCC(C(N)=O)(N3CCCCC3)CC2)cc1 | 25.3% |
| COc1ccc(-c2cn(CC[C@H]3CC[C@H](NS(=O)(=O)c4ccccc4C)[C@H](CO)O3)nn2)cc1 | -19.3% |
| O=C(CCN1CCCCC1)N[C@@H]1CC[C@@H](CCn2cc(-c3ccccc3)nn2)O[C@@H]1CO | 17.2% |
| O=C(Cc1ccncc1)N[C@H]1CC[C@@H](CCn2cc(-c3ccccc3F)nn2)O[C@@H]1CO | 49% |
